Source: PubChem BioAssay AID2654 (Johns Hopkins Ion Channel Center, 2010)
Entries with a potency or affinity are not part of this list. Active and inactive are the calls of the source.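 How the source made its calls: active means increase of the KCNQ2 potassium channel current at -35 mV by at least one tested dose; inactive means no tested dose increases that current.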

The compounds below were run against Potassium voltage-gated channel subfamily KQT member 2 (Rattus norvegicus) (UniProt O88943) (assay: retigabine-insensitive KCNQ2 potentiators, concentration-response, dose response, cell-based, retigabine-insensitive compounds (AID 2654)). Details: KCNQ2-CHO cells, automated patch clamp current potentiation; at 30 µM (top of the series).
Sequence of Potassium voltage-gated channel subfamily KQT member 2 (Rattus norvegicus) (O88943 whole entry, looked up): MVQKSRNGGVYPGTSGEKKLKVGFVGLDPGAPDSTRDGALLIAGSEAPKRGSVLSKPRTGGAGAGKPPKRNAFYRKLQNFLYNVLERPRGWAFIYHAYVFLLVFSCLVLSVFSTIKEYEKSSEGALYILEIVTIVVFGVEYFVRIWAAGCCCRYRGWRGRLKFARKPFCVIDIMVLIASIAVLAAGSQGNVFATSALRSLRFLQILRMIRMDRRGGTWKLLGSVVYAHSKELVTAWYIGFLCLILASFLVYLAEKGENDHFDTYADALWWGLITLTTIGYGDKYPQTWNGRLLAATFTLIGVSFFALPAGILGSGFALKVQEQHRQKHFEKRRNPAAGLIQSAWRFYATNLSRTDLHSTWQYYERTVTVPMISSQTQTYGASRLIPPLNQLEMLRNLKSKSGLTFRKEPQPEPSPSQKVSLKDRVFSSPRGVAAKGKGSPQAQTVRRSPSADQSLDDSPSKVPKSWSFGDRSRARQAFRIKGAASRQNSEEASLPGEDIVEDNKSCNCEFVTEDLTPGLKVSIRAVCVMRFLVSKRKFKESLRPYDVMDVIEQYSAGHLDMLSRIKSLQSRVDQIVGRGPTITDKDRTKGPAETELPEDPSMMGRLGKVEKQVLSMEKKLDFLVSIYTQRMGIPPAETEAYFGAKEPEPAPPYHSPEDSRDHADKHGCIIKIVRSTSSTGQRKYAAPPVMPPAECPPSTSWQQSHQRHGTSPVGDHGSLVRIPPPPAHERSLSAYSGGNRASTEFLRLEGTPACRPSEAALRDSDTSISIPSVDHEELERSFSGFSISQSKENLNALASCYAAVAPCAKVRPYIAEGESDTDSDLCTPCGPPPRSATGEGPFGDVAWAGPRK

outcome, inactive:
S=C(Nc1cccnc1)NC1CCCc2ccccc21 (configuration not stated)
CCOc1ccccc1NC(=O)Nc1cccnc1
Cc1ccc(Cl)cc1NC(=S)Nc1cccnc1
S=C(NCc1ccc(Cl)cc1Cl)Nc1cccnc1
Cc1ccnc(NC(=O)NCc2ccc(Cl)cc2Cl)c1
COc1cccc(NC(=S)Nc2cccnc2)c1
O=C(Nc1cccnc1)Nc1cc(Cl)cc(Cl)c1
COc1cc(NC(=S)Nc2cccnc2)cc(OC)c1
S=C(Nc1cccnc1)NC1CCCC1
O=C(NCc1ccc(Cl)cc1Cl)Nc1ccc(Br)nc1
O=C(Nc1cccc(Cl)c1)N(CC1CC1)c1cccnc1
Fc1ccc(NC(=S)Nc2cccnc2)c(F)c1F
O=C(NCc1ccc(Cl)cc1Cl)Nc1nccs1
Cc1nc(F)ccc1NC(=O)Nc1cccc(F)c1
Fc1ccc(NC(=S)Nc2cccnc2)cc1Cl
O=C(Nc1cccnc1)Nc1ccc(F)cc1F
Cc1cc(Cl)ccc1NC(=S)Nc1cccnc1
Cc1cc(NC(=O)NCc2ccc(Cl)cc2Cl)cnc1Cl
O=C(Nc1cccnc1)Nc1ccc(Cl)c(Cl)c1
COc1ccccc1NC(=O)Nc1cccnc1
S=C(NCc1ccccc1)Nc1cccnc1
COc1nccc(NC(=O)Nc2cccc(F)c2)n1
Cc1nc(F)ccc1NC(=O)NCc1ccc(Cl)cc1Cl
O=C(Nc1cccnc1)Nc1ccc(Br)cc1Cl

potentiation, 102:
Cc1c(Cl)cccc1NC(=O)Nc1cccnc1

potentiation, 96.9:
FC(F)(F)c1cccc(NC(=S)Nc2cccnc2)c1

potentiation, 103:
O=C(Nc1cccnc1)Nc1ccc2c(c1)CCC2
